{
  "source": "PubChem BioAssay (EPA / NIEHS)",
  "key": {"[1]": {"experiment": "TOX21_TR_RXR_BLA_Agonist_Followup_viability: Viability Assessment in the Tox21 Thyroid Hormone Receptor beta Retinoid X Receptor alpha (RXRa) Agonism Beta-lactamase (BLA) Follow-Up Assay (AID 2283970)", "method_in_brief": "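CellTiter-Glo ATP quantitation as viability read-out in RXRa-bla HEK293T cells (2,500/well, charcoal-stripped 2% FBS medium), 16h compound incubation at 37C. Loss of signal versus DMSO taken as cytotoxicity, analyzed by bidirectional curve fitting.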"}, "[2]": {"target": "Estrogen receptor (Homo sapiens) (UniProt P03372)", "sequence (P03372 whole entry, looked up)": "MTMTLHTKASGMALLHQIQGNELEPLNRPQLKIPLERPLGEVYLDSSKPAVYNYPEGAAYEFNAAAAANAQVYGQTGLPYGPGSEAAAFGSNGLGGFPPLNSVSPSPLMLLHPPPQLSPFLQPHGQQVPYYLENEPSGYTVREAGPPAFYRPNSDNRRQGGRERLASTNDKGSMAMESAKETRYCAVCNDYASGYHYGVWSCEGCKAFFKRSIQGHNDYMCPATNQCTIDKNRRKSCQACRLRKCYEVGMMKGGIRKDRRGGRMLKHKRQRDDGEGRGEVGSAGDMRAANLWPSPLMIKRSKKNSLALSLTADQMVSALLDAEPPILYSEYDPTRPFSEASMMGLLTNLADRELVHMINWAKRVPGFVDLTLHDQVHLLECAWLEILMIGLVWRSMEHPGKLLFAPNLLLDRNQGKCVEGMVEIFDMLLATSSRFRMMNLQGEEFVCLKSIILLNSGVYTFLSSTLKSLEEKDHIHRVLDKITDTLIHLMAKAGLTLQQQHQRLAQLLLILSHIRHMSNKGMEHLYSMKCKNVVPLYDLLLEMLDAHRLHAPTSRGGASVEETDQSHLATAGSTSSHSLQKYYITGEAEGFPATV", "experiment": "NVS_NR_hER: NovaScreen (NVS) Nuclear Receptor Binding Assay for human Estrogen Receptor (ER) (AID 2283348)", "method_in_brief": "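MCF7-derived receptor extract, radiolabelled ligand, competitive displacement. Read: scintillation counts at 18 h. DMSO = negative control/baseline. Primary 25 uM duplicate; follow-up concentration–response.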"}, "[3]": {"target": "human Beta-secretase (BACE), BACE1 (gene 23621) (UniProt P56817)", "experiment": "NVS_ENZ_hBACE: NovaScreen (NVS) Enzymatic Assay for human Beta-secretase (BACE) (AID 2283140);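 note: hits are inhibitors that reduce fluorescent substrate signal versus DMSO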", "method_in_brief": "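SF9-expressed enzyme, cell-free; fluorescent substrate readout after 1 h. Screened at 25 uM single concentration, duplicate; hits retested in concentration series. Activity relative to DMSO baseline, loss-of-signal.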"}, "[4]": {"target": "human Vascular Endothelial Growth Factor Receptor 1 (VEGFR1), FLT1 (gene 2321) (UniProt P17948)", "sequence (P17948 whole entry, looked up)": "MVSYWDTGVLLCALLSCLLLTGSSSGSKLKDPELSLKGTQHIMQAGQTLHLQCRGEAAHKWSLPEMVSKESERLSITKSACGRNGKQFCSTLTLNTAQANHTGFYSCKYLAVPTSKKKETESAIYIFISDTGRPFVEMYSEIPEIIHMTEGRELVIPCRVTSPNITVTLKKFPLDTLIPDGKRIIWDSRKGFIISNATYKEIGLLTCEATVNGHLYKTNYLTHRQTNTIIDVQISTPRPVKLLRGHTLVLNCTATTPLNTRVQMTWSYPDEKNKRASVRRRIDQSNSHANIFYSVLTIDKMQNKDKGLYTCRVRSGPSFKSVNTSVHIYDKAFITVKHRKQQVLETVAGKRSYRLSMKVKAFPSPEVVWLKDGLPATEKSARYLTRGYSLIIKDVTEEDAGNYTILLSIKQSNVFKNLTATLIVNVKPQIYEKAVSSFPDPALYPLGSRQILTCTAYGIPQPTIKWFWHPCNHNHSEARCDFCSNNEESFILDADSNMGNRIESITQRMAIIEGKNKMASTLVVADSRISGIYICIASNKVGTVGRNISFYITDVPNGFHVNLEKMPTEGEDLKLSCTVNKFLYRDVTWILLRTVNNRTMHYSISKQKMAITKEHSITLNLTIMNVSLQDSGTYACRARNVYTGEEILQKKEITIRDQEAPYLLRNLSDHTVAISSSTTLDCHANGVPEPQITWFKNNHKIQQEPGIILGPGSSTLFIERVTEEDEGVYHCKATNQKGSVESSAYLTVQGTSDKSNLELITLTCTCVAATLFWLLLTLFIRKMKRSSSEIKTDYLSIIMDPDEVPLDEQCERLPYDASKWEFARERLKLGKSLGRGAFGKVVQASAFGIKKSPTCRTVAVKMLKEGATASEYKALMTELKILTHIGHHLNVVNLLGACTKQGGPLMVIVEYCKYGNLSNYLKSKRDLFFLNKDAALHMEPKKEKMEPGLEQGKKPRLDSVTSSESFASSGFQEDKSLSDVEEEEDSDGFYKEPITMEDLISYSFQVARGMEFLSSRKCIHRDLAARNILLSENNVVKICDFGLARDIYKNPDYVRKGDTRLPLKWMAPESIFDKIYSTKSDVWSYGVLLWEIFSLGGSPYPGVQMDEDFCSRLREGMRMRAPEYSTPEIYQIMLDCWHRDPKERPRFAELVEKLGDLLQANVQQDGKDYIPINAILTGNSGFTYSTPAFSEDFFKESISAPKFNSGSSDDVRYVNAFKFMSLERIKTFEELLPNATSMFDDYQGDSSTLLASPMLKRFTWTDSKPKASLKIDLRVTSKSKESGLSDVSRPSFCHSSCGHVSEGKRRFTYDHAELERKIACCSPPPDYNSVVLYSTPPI", "experiment": "NVS_ENZ_hVEGFR1: NovaScreen (NVS) Enzymatic Assay for human Vascular Endothelial Growth Factor Receptor 1 (VEGFR1) (AID 2283226)", "method_in_brief": "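Kinase activity of recombinant human VEGFR1 was read by fluorescence after electrophoretic separation of product from substrate, 1 h post-dosing; initial duplicate single-point testing at 25 uM, followed by concentration-series follow-up, with DMSO as baseline.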"}, "[5]": {"target": "human Adenosine A2a Receptor (AdoRA2a), ADORA2A (gene 135) (UniProt P29274)", "sequence (P29274 whole entry, looked up)": "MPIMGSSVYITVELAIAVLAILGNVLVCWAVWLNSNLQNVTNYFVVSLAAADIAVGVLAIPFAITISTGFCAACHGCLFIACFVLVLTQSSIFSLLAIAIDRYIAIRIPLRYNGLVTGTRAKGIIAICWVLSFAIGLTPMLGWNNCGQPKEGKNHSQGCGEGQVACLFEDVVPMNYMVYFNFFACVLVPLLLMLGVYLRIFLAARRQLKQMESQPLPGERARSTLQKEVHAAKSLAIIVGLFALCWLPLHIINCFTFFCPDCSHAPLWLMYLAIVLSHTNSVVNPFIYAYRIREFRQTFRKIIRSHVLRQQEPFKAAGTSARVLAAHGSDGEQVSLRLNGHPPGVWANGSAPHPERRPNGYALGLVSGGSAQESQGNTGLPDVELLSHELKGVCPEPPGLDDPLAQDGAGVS", "experiment": "NVS_GPCR_hAdoRA2a: NovaScreen (NVS) G Protein-Coupled Receptor Assay for human Adenosine A2a Receptor (AdoRA2a) (AID 2283256)", "method_in_brief": "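HEK293-derived receptor preparation, radioligand displacement, 1.5 h, filtration + scintillation read. Loss of bound signal scored vs DMSO. Single-point 25 uM in duplicate first, then concentration-response for actives.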"}, "[6]": {"target": "human Caspase 5 (CASP5), CASP5 (gene 838) (UniProt P51878)", "sequence (P51878 whole entry, looked up)": "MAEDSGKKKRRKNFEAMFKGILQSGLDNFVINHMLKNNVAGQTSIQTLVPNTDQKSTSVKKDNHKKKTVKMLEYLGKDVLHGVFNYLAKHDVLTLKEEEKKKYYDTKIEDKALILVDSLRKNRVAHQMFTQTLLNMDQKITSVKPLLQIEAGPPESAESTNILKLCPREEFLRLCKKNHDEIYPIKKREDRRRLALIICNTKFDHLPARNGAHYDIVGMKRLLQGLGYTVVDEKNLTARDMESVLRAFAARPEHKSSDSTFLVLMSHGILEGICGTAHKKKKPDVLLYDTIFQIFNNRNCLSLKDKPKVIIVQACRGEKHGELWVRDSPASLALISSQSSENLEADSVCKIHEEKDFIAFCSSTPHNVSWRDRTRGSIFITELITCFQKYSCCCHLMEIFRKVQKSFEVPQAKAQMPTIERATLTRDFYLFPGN", "experiment": "NVS_ENZ_hCASP5: NovaScreen (NVS) Enzymatic Assay for human Caspase 5 (CASP5) (AID 2283137)", "method_in_brief": "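Fluorescent substrate readout of CASP5 activity (loss-of-signal), measured 2 h post-dose. Protein expressed in E. coli. Primary screen duplicate at 25 uM; actives meeting threshold (e.g., 30% inhibition) rerun singleton, max 50 uM.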"}, "[7]": {"experiment": "UKN5_HCS_SBAD2_cell_viability: Viability Assessment in the University of Konstanz (UKN) Leist Lab Neurite Outgrowth Assay in human iPSC-derived immature Dorsal Root Ganglia Neurons (UKN5) (AID 2284056; active = hit-call score of the fitted dose curve at least 0.9, where 1 is the maximum; inactive = score below 0.9)", "method_in_brief": "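iPSC-derived immature peripheral neurons (SBAD2) seeded on Matrigel with CHIR99021, SU5402 and DAPT, dosed 1 h later for 24 h. Viability from Hoechst H-33342 and calcein-AM live staining, high-content imaging; bidirectional fit versus DMSO.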"}, "[8]": {"experiment": "UKN5_HCS_SBAD2_neurite_outgrowth: University of Konstanz (UKN) Leist Lab Neurite Outgrowth Assay in human iPSC-derived immature Dorsal Root Ganglia Neurons (UKN5) (AID 2284070; active = hit-call score of the fitted dose curve at least 0.9, where 1 is the maximum; inactive = score below 0.9)", "settings": "actives raise or lower the signal", "method_in_brief": "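Cryopreserved SBAD2 peripheral neurons were seeded at 100.000 cells/cm2 in N2-S/KSR medium containing CHIR99021, SU5402 and DAPT, then exposed to compounds for 24 h. Neurite area from calcein-AM high-content imaging was fitted bidirectionally against DMSO.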"}, "[9]": {"experiment": "CCTE_Mundy_HCI_Cortical_NOG_NeuronCount: CCTE's Neurite Outgrowth Assay in rat cortical cells for Neuron Count, Mundy Lab (AID 2284236);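 note: cells exposed to compound for about 48 hours before fixation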", "method_in_brief": "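Read-out: neuron number by high-content imaging of betaIII-tubulin (Alexa Fluor-488) and Hoechst-labelled rat primary cortical cells.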"}, "[10]": {"target": "human Esterase Plasma (ES), BCHE (gene 590) (UniProt P06276)", "experiment": "NVS_ENZ_hES: NovaScreen (NVS) Enzymatic Assay for human Esterase Plasma (ES) (AID 2283157)", "method_in_brief": "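Human plasma-derived enzyme, cell-free, colorimetric readout at 0.25 h. Primary screen 25 uM in duplicate; hits (e.g. ≥30% inhibition) rerun singleton up to 50 uM. DMSO = negative control/baseline.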"}, "[11]": {"target": "guinea pig Opioid, Kappa 1 Receptor (OpiateK), OPRK1 (gene 100135587) (UniProt P41144)", "sequence (P41144 whole entry, looked up)": "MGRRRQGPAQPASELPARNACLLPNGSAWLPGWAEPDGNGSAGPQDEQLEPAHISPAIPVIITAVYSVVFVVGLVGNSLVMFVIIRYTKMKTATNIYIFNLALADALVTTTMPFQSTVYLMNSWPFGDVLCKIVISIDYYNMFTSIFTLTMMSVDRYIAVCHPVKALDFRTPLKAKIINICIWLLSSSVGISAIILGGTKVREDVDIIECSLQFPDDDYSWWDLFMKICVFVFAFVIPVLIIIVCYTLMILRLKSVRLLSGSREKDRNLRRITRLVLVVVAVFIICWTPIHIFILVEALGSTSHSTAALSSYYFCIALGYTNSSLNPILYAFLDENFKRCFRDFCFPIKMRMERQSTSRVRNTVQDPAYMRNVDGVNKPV", "experiment": "NVS_GPCR_gOpiateK: NovaScreen (NVS) G Protein-Coupled Receptor Assay for guinea pig Opioid, Kappa 1 Receptor (OpiateK) (AID 2283252);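 note: active means reduced radioligand binding relative to DMSO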", "method_in_brief": "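Cell-free tissue prep: guinea pig cerebellar membranes, radioligand displacement, 2 h incubation. Readout: filtration plus scintillation counting. Primary single-point 25 uM duplicate; actives retested in concentration series; DMSO negative control.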"}, "[12]": {"target": "rat Adrenergic Receptor, Alpha 2 (Adra2), Non-selective Binding, Adra2a (gene 25083) (UniProt P22909)", "experiment": "NVS_GPCR_rAdra2_NonSelective: NovaScreen (NVS) G Protein-Coupled Receptor Assay for rat Adrenergic Receptor, Alpha 2 (Adra2), Non-selective Binding (AID 2283299)", "method_in_brief": "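Filter-based scintillation counting of radioligand binding to rat cortical membrane receptors, measured 1.25 hours post-dosing; loss of signal versus DMSO indicates displacement. Initial single-concentration duplicate at 25 uM, then concentration series.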"}, "[13]": {"target": "rat Serotonin Transporter (SERT), Slc6a4 (gene 25553) (UniProt P31652)", "experiment": "NVS_TR_rSERT: NovaScreen (NVS) Transporter Assay for rat Serotonin Transporter (SERT) (AID 2283375)", "method_in_brief": "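Filtration-based radiodetection quantified loss of specific radioligand binding in rat forebrain membranes after 1 hour of chemical exposure, relative to DMSO. Chemicals were first tested in duplicate at 25 uM.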"}, "[14]": {"experiment": "CCTE_Padilla_ZF_144hpf_TERATOSCORE: (Legacy) CCTE's 144 Hour Post-fertilization zebrafish Assay Teratoscore, Padilla Lab (AID 2283679; active = hit-call score of the fitted dose curve at least 0.9, where 1 is the maximum; inactive = score below 0.9;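 note: zebrafish embryos with chorions exposed by immersion from 6-8 hpf to 5 dpf with daily renewal; teratogenicity score from eye scoring of death hatching and malformations at 144 hpf; higher score means more developmental defects relative to DMSO baseline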)", "method_in_brief": "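Larvae scored by eye at 144 hpf for death, hatching and malformations after a day in clean Hanks'. Before that, daily-renewed exposure at 80 uM (0.4% DMSO, 26C) from roughly 6-8 hpf through 5 dpf, 4 embryos per chemical.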"}, "[15]": {"target": "THRB (gene 7068) (UniProt P10828)", "sequence (P10828 whole entry, looked up, the tested form may be a part)": "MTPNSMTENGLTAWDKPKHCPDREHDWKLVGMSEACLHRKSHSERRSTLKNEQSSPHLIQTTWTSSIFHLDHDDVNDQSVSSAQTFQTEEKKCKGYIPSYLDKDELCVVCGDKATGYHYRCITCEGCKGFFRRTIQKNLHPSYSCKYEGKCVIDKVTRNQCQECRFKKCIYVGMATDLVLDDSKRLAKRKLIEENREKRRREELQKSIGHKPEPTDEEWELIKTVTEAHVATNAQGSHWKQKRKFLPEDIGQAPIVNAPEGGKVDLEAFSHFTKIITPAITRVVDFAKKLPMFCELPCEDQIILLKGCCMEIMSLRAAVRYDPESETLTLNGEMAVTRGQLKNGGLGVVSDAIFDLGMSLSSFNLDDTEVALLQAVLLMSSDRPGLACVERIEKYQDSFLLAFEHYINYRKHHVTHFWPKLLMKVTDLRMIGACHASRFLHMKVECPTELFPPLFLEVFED", "experiment": "TOX21_TRB_BLA_Antagonist_Followup_ratio: Tox21 Thyroid Hormone Receptor beta Antagonism Beta-lactamase (BLA) Follow-Up Assay, Ratio (AID 2283958)", "method_in_brief": "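Read-out: blue/green (460:530 nm) ratio of cleaved to uncleaved CCF4-AM after 2 h at room temperature, fitted against DMSO baseline. HEK293T UAS-bla cells carrying GAL4-human TRβ LBD were exposed 18 h, 37C/5% CO2.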"}, "[16]": {"experiment": "TOX21_TRB_BLA_Antagonist_Followup_viability: Viability Assessment in the Tox21 Thyroid Hormone Receptor beta Antagonism Beta-lactamase (BLA) Follow-Up Assay (AID 2283961)", "method_in_brief": "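TRβ-bla HEK293T (human TRβ LBD fused to GAL4 DBD), 3,000 cells/well, 2% charcoal-stripped FBS, phenol red-free medium; 18 h compound exposure, 37C; CellTiter-Glo 30 min RT; luminescence, loss-of-signal readout.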"}, "[17]": {"target": "THRB (gene 7068) (UniProt P10828)", "experiment": "TOX21_TRB_COA_Antagonist_Followup_ratio: Tox21 Thyroid Hormone Receptor beta Antagonism through Coactivator Recruitment Follow-Up Assay, Ratio (AID 2283967)", "method_in_brief": "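GST-TRb LBD 5.0 nM + 0.10% BSA, compound added; fluorescein-SRC-2 peptide 200 nM, Tb-anti-GST Ab 2 nM. TR-FRET, ex 340 / em 520:495 ratio. Norm: DMSO 0%, T3 100%.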"}, "[18]": {"target": "Retinoic acid receptor RXR-alpha (Homo sapiens) (UniProt P19793)", "sequence (P19793 whole entry, looked up)": "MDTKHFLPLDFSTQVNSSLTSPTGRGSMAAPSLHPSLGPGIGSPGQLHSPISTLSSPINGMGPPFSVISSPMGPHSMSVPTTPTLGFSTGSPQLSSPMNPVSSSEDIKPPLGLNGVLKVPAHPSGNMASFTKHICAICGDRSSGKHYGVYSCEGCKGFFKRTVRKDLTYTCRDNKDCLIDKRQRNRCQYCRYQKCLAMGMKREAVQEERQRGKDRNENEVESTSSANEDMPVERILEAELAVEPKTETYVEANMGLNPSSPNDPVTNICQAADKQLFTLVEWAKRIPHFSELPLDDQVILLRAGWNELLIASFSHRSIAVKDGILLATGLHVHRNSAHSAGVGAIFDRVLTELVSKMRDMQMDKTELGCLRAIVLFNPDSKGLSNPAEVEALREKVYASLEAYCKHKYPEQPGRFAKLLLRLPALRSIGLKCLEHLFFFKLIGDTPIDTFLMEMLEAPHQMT", "experiment": "TOX21_TR_RXR_BLA_Antagonist_Followup_ratio: Tox21 Thyroid Hormone Receptor beta Retinoid X Receptor alpha (RXRa) Antagonism Beta-lactamase (BLA) Follow-Up Assay, Ratio (AID 2283972)", "method_in_brief": "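HEK293T RXRa-bla, 2% charcoal-stripped FBS medium, 16 h compound exposure at 37C, qHTS 11 conc x3. CCF4 FRET ratio ch2/ch1 (460:530), DMSO = baseline, loss-of-signal fit.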"}, "[19]": {"experiment": "TOX21_TR_RXR_BLA_Antagonist_Followup_viability: Viability Assessment in the Tox21 Thyroid Hormone Receptor beta Retinoid X Receptor alpha (RXRa) Antagonism Beta-lactamase (BLA) Follow-Up Assay (AID 2283979)", "method_in_brief": "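RXRa-bla HEK293T cells (2,500/well, phenol red-free DMEM, 2% charcoal-stripped FBS) were attached 5 h, then exposed to compounds at 11 concentrations in triplicate for 16 h at 37C. Viability measured by CellTiter-Glo ATP luminescence, bidirectional fitting versus DMSO.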"}, "[20]": {"target": "rat Androgen Receptor (AR), Ar (gene 24208) (UniProt P15207)", "sequence (P15207 whole entry, looked up)": "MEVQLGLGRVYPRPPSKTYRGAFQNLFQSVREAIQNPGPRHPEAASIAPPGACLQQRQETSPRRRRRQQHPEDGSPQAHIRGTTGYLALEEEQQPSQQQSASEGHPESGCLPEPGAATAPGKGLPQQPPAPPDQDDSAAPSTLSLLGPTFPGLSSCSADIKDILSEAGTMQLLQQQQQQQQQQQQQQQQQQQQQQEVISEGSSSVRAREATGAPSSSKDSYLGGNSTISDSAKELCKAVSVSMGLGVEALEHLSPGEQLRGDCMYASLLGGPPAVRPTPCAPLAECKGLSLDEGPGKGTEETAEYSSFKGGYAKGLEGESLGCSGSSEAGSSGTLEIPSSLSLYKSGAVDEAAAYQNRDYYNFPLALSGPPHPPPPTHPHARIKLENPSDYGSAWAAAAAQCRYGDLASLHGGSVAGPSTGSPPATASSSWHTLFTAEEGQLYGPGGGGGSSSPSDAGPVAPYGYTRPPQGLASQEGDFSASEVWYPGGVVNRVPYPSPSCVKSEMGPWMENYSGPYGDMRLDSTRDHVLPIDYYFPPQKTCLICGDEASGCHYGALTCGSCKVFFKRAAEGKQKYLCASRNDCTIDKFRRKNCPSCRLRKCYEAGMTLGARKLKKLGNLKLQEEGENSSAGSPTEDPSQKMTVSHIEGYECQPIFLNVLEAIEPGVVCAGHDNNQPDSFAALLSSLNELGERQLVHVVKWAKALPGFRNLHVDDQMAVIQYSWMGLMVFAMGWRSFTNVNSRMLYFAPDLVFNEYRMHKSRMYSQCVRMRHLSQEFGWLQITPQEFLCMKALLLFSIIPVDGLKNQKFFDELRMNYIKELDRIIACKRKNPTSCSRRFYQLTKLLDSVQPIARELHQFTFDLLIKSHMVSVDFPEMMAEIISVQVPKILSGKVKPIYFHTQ", "experiment": "NVS_NR_rAR: NovaScreen (NVS) Nuclear Receptor Binding Assay for rat Androgen Receptor (AR) (AID 2283366)", "method_in_brief": "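Actives from a duplicate single-concentration (25 uM) primary run went on to concentration series. Displacement of radioligand was counted by filtration and scintillation, 18 h post-dose, using prostate extracts from testosterone-pretreated rats, with DMSO as baseline.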"}},
  "note": "Several values for one entry are separate records, joined by “and”; a condition that tells them apart may be missing. Equal values may be shown once. Results filed as inconclusive are left out. Activity calls are given as the source filed them. Rule for the calls, unless noted: active = hit-call score of the fitted dose curve at least 0.9, where 1 is the maximum; inconclusive = response in the unintended direction; inactive = score below 0.9.",
  "data": [
    {"smiles": "CC(C)CC(=O)O", "values": [
      {"measurement": "outcome", "setting": "[1]", "result": "inactive"}
    ]},
    {"smiles": "c1cc(N(CC2CO2)CC2CO2)ccc1Cc1ccc(N(CC2CO2)CC2CO2)cc1", "note": "(stereo not given)", "values": [
      {"measurement": "outcome", "setting": "[2]", "result": "inactive"}
    ]},
    {"smiles": "CC(C)CC(=O)CC(C)CC(C)C", "note": "(stereo not given)", "values": [
      {"measurement": "outcome", "setting": "[3]", "result": "inactive"}
    ]},
    {"smiles": "CC(=O)CCc1ccccc1", "values": [
      {"measurement": "outcome", "setting": "[4]", "result": "inactive"}
    ]},
    {"smiles": "CCC(C)(CCC(C)C)C(=O)O", "note": "(stereo not given)", "values": [
      {"measurement": "outcome", "setting": "[5]", "result": "inactive"}
    ]},
    {"smiles": "CC1(C)S[C@@H]2[C@H](NC(=O)[C@H](N)c3ccccc3)C(=O)N2[C@H]1C(=O)O", "values": [
      {"measurement": "AC50", "setting": "[6]", "result": "1.88 µM (active)"},
      {"measurement": "outcome", "setting": "[7]", "result": "inactive"},
      {"measurement": "outcome", "setting": "[8]", "result": "inactive"},
      {"measurement": "outcome", "setting": "[9]", "result": "inactive"}
    ]},
    {"smiles": "CN(C)CCC(c1ccc(Cl)cc1)c1ccccn1", "note": "(stereo not given)", "values": [
      {"measurement": "AC50", "setting": "[10]", "result": "19.9 µM (active)"},
      {"measurement": "AC50", "setting": "[11]", "result": "12.7 µM (active)"},
      {"measurement": "AC50", "setting": "[12]", "result": "13.9 µM (active)"},
      {"measurement": "AC50", "setting": "[13]", "result": "2.95 µM (active)"}
    ]},
    {"smiles": "CC(C)n1c(/C=C/[C@@H](O)C[C@@H](O)CC(=O)O)c(-c2ccc(F)cc2)c2ccccc21", "values": [
      {"measurement": "AC50", "setting": "[14]", "result": "447 nM (active) and 111 nM (active)"},
      {"measurement": "outcome", "setting": "[15]", "result": "inactive"},
      {"measurement": "outcome", "setting": "[16]", "result": "inactive"},
      {"measurement": "outcome", "setting": "[17]", "result": "inactive"},
      {"measurement": "outcome", "setting": "[18]", "result": "inactive"},
      {"measurement": "outcome", "setting": "[19]", "result": "inactive"}
    ]},
    {"smiles": "Cc1cc(-n2nc3ccc(Cl)cc3n2)c(O)c(C(C)(C)C)c1", "values": [
      {"measurement": "outcome", "setting": "[20]", "result": "inactive"}
    ]}
  ]
}
